“And” between values parts separate entries of the source, which are not always exact repeats. Equal entries are not always repeated. The campaign covered roughly 5,500 compounds. About 2,000 (36%) were called active. Not shown: some 18% with an inconclusive outcome. No stated cut-off is given here; in the data, active means normalized growth mostly below about 0.91 (no sharp cut-off); inconclusive means no clear call, values can overlap the other calls; inactive means mostly above about 0.92. This is one part of the list.
Assay: chemical genetic growth profiling, strain panel (AID 1159580);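 further: tested at 20 µM; growth read once vehicle control cultures reached saturation at 30 °C; 1 = growth at the plate median or of vehicle wells; lower values mean less growth of the strain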
Conditions: S. cerevisiae deletion strains, growth OD

Measured: normalized growth

CC(C)NCC(O)COc1cccc2[nH]ccc12 (centres undefined)
inactive: locus YAL013W, strain DEP1, hits give low values 1 and 0.99 | locus YAL021C, strain ccr4, hits give low values 1.01 | locus YAL026C, strain drs2, hits give low values 0.986 | locus YAL030W, strain snc1, hits give low values 0.982 | locus YAL040C, strain CLN3, hits give low values 0.983 and 0.988 | locus YBL061C, strain skt5, hits give low values 0.977 | locus YBR009C, strain hhf1, hits give low values 0.983 | locus YBR021W, strain FUR4, hits give low values 1.02 | locus YBR023C, strain chs3, hits give low values 0.979 | locus YBR171W, strain sec66, hits give low values 0.979 | locus YBR229C, strain ROT2, hits give low values 0.999 | locus YBR231C, strain swc5, hits give low values 0.986 | locus YBR279W, strain paf1, hits give low values 0.992 | locus YCL011C, strain gbp2, hits give low values 0.98 | locus YCL016C, strain dcc1, hits give low values 0.981 | locus YCL029C, strain bik1, hits give low values 0.993 | locus YCL061C, strain MRC1 (second series), hits give low values 0.998 and 0.999 | locus YCL061C, strain MRC1, hits give low values 0.984 | locus YCL069W, strain vba3, hits give low values 0.983 | locus YCR088W, strain abp1, hits give low values 0.983 | locus YDL005C, strain med2, hits give low values 0.988 | locus YDL035C, strain GPR1, hits give low values 0.993 | locus YDL040C, strain nat1, hits give low values 0.986 | locus YDL074C, strain BRE1, hits give low values 1 | locus YDL101C, strain DUN1, hits give low values 0.988 | locus YDL134C, strain PPH21, hits give low values 0.989 | locus YDL185W, strain tfp1, hits give low values 0.947 | locus YDL192W, strain arf1, hits give low values 0.974 | locus YDR001C, strain nth1, hits give low values 0.974 | locus YDR069C, strain doa4, hits give low values 0.976 | locus YDR101C, strain arx1, hits give low values 0.983 | locus YDR137W, strain rgp1, hits give low values 0.975 | locus YDR150W, strain NUM1, hits give low values 1 and 0.997 | locus YDR159W, strain sac3, hits give low values 0.955 | locus YDR162C, strain NBP2, hits give low values 0.995 | locus YDR195W, strain ref2 0.927 | locus YDR297W, strain sur2, hits give low values 0.988 | locus YDR318W, strain mcm21, hits give low values 0.977 | locus YDR334W, strain swr1, hits give low values 0.978 | locus YDR335W, strain msn5, hits give low values 0.983 | locus YDR363W, strain ESC2, hits give low values 0.991 and 0.993 | locus YDR388W, hits give low values 0.979 | locus YDR392W, strain spt3, hits give low values 0.902 | locus YDR502C, strain sam2, hits give low values 0.986 | locus YEL003W, strain gim4, hits give low values 0.988 | locus YEL037C, strain rad23, hits give low values 1.01 | locus YEL061C, strain CIN8 (second series), hits give low values 0.972 | locus YEL061C, strain CIN8, hits give low values 0.997 | locus YER002W, strain NOP16, hits give low values 0.987 and 1.02 | locus YER015W, strain faa2, hits give low values 0.989 | locus YER016W, strain bim1, hits give low values 0.979 | locus YER110C, hits give low values 0.978 | locus YER111C, strain swi4, hits give low values 0.983 | locus YER155C, strain BEM2 (second series), hits give low values 0.97 | locus YER155C, strain BEM2, hits give low values 0.994 | locus YER167W, strain BCK2, hits give low values 0.991 | locus YFR010W, strain ubp6, hits give low values 0.961 | locus YGL078C, strain dbp3, hits give low values 0.99 | locus YGL086W, strain mad1, hits give low values 0.999 | locus YGL167C, strain pmr1, hits give low values 0.976 | locus YGL173C, strain kem1, hits give low values 0.989 | locus YGL227W, strain vid30, hits give low values 0.977 | locus YGL240W, strain doc1, hits give low values 0.986 | locus YGL248W, strain PDE1, hits give low values 0.997 | locus YGL253W, strain hxk2, hits give low values 0.981 | locus YGR078C, strain PAC10, hits give low values 0.993 and 1.01 | locus YGR135W, strain pre9, hits give low values 0.989 | locus YGR229C, strain SMI1, hits give low values 1.01 | locus YGR252W, strain gcn5, hits give low values 1.16 | locus YHR013C, strain ard1, hits give low values 0.943 | locus YHR027C, strain rpn1, hits give low values 0.986 | locus YHR030C, strain SLT2, hits give low values 0.99 and 0.988 | locus YHR079C, strain IRE1 (second series), hits give low values 0.977 | locus YHR079C, strain IRE1, hits give low values 0.977 | locus YHR094C, strain hxt1, hits give low values 0.977 | locus YHR129C, strain ARP1, hits give low values 1 | locus YHR142W, strain chs7, hits give low values 0.997 | locus YHR200W, strain rpn10, hits give low values 0.978 | locus YIL066C, strain RNR3, hits give low values 0.999 | locus YIR030C, strain dcg1, hits give low values 0.991 | locus YJL092W, strain hpr5, hits give low values 0.979 | locus YJL095W, strain BCK1 (second series), hits give low values 0.984 | locus YJL095W, strain BCK1, hits give low values 1.01 and 0.997 | locus YJL115W, strain asf1, hits give low values 0.975 | locus YJL129C, strain trk1, hits give low values 0.997 | locus YJL134W, strain LCB3, hits give low values 0.984 | locus YJL154C, strain vps35, hits give low values 0.98 | locus YJL164C, strain tpk1, hits give low values 1 | locus YJL166W, strain qcr8, hits give low values 1.01 | locus YJL168C, strain set2, hits give low values 0.983 | locus YJL187C, strain SWE1 (second series), hits give low values 0.987 | locus YJL187C, strain SWE1, hits give low values 0.985 | locus YJR043C, strain POL32, hits give low values 1 | locus YJR066W, strain TOR1, hits give low values 0.94

Source: PubChem BioAssay AID1159580 (chemical genetic matrix, 2015)
